FMDV antiviral = foot and mouth disease virus antiviral activity | FMDV antiviral cell-based qHTS | Potency, µM (highest dose often 57.9 µM), for the others: at the highest dose activity change, negative = inhibition, actives largely listed as inhibitors | AID 1159524 | 410,000 tested, 1.2% active; calls by dose curve; tested in HEK293T cells; further: read-out not given here; nearly all actives have a fitted effect of over 45% in size
VACV mCherry inh = inhibitors of vaccinia virus infection (mCherry reporter signal). AID 720579. Vaccinia virus mCherry reporter infection, fluorescence. 310,000 tested, 0.63% active. Potency, µM (top dose mostly 36.5 µM), for the others: top-dose activity change, negative = inhibition, actives largely listed as inhibitors; calls by dose curve; tested in A549 cells; further: nearly all actives have a fitted effect of over 35% in size
Giardia FBPA inh-1 = Giardia lamblia aldolase inhibition. A8B2U2. purified Giardia FBPA. Potency, µM (highest dose often 59.6 µM), for inactives: at the top dose activity, negative = inhibition, usual class: inhibitors. 290,000 tested, 0.71% active; further: nearly all actives have a fitted effect of over 55% in size
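Giardia FBPA (40 nM reagent) was preincubated 10 min at RT with compound (up to 57.5 uM final), then substrate plus GAPDH/TPI/NAD/arsenate coupling system with diaphorase/resazurin was added; resorufin fluorescence (525/598 nm) was read after 20 min.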
VACV Venus inh = inhibitors of vaccinia virus (Venus reporter); Vaccinia virus Venus reporter expression, fluorescence; Potency, µM (titrated, usually from 36.5 µM), for the others: at the top dose activity change, negative = inhibition, actives largely listed as inhibitors; 330,000 tested, 0.46% active; AID 720580; calls by dose curve; tested in A549 cells; further: nearly all actives have a fitted effect of over 30% in size
Giardia growth = inhibitors of Giardia lamblia growth; shares compounds with Giardia FBPA inh-1; Giardia lamblia trophozoite growth inhibition; Potency, µM (series often up to 57.5 µM), for the others: top-dose activity change, negative = inhibition, actives largely listed as inhibitors; 1,500 tested, 5% active;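 further: trophozoites exposed to compound for 48 h at 37 °C; nearly all actives have a fitted effect of over 70% in size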
Mammal cell tox = toxic to mammalian cells in Giardia aldolase counter-screen | 1,500 tested, 4% active | mammalian cell viability counter-screen, qHTS | shares compounds with Giardia FBPA inh-1 | Potency, µM (series often up to 57.5 µM), for inactives: at the top dose viability change, negative = toxicity, most hits filed as inhibitors | AID 2786;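 further: Chinese hamster ovary cells used as mammalian cytotoxicity surrogate; viability measured as cellular ATP by luminescence; compound exposure lasted 48 h before reading; nearly all actives have a fitted effect of over 60% in size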
Giardia FBPA inh-2 = confirmation of Giardia fructose-bisphosphate aldolase inhibitors; shares compounds with Giardia FBPA inh-1; purified Giardia aldolase enzyme activity, qHTS; Potency, µM (titrated, usually from 57.5 µM), without a hit: at the top dose activity change, negative = inhibition, usual class: inhibitors; 1,500 tested, 5% active; further: nearly all actives have a fitted effect of over 45% in size
Rabbit aldolase = selectivity test for Giardia aldolase inhibitors: rabbit aldolase; shares compounds with Giardia FBPA inh-1; Rabbit muscle FBPA enzyme inhibition, selectivity counter-screen; Potency, µM (titrated, usually from 57.5 µM), without a hit: at the top dose activity, negative = inhibition, actives largely listed as inhibitors; 1,500 tested, 4% active; AID 2794; further: nearly all actives have a fitted effect of over 60% in size
Target sequence (P00883 whole entry, looked up): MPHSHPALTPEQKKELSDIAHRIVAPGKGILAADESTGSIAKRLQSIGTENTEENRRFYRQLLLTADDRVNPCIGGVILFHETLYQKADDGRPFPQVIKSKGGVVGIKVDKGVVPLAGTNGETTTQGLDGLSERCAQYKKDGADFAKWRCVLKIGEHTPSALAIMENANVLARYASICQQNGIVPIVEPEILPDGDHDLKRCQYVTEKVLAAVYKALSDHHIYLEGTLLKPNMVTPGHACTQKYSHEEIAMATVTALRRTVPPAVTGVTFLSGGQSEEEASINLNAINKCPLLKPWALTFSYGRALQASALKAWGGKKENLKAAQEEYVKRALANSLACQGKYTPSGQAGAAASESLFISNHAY
GAPDH coupling = counter-screen for Giardia aldolase inhibitors: GAPDH coupling enzyme; Potency, µM (highest dose often 57.5 µM), without a hit: at the top dose activity change, negative = inhibition, most hits filed as inhibitors; 1,500 tested, 6% active; AID 2795; GAPDH coupling enzyme counterscreen, biochemical, qHTS; shares compounds with Giardia FBPA inh-1; further: nearly all actives have a fitted effect of over 55% in size
Active calls of the source: *; i = inactive; u = inconclusive; x = no result shown; ! = a repeat was not active; [ ] = remark or other dose. Shown are actives, neighbours in structure and some others; about 2.2% of the full set was active somewhere. Unless noted, the call rests on the fitted dose curve; in most records, active means well fitted curve in the direction sought with a large enough effect; inconclusive means small, poorly fitted or top-dose-only effect, or another doubt; inactive means no such curve, though single readings can be large; an effect the other way counts as inactive or inconclusive. On the % scale 0 is the no-effect control and ±100 the full control effect; potency means the concentration at half of the fitted maximal effect.

SMILES	FMDV antiviral	VACV mCherry inh	Giardia FBPA inh-1	VACV Venus inh	Giardia growth	Mammal cell tox	Giardia FBPA inh-2	Rabbit aldolase	GAPDH coupling
S=c1[nH]c2cc(Cl)c3cccnc3c2o1	5%	-19%	3.5µM*	-8%	-6%[38.3 µM]	-15%	u	u	u
C=CCN=c1scc(C)n1/N=C/c1ccc(O)c(O)c1	77%	0%	22µM*	4%	8%	-19%	-25%	-29%	-18%
Cc1ccccc1C(=O)NC(C)c1nnc2n1CCN(Cc1ccccc1F)CC2 (configuration not stated)	-11%	i	x	0%	x	x	x	x	x
CSc1nc2ccsc2c(=O)n1-c1ccccc1	-13%	i	2%	-16%	x	x	x	x	x
O=C(O)Cn1c2c(c3ccccc31)CSc1ccc(Cl)cc1-2	-8%	-16%	7.1µM*	-1%	0%[10.4 µM]	2%	17%	13%	16%
COc1ccccc1OCC#CCNC1CCCCC1C (configuration not stated)	-11%	x	1.6µM*	x	22%[38.3 µM]	12%	2%	17%	3%
Oc1[nH]c2ccccc2c1N=NC(=S)N1CCOCC1	u	x	18µM*	x	2%[10.4 µM]	40µM*	10%	0%	-8%
COc1ccc(NC(=O)C2Cc3c(-c4ccc(NC(C)=O)cc4)ccnc3O2)cc1OC (configuration not stated)	-14%	i	x	3%	x	x	x	x	x
O=c1ccc2cc3c([nH]c4ccc(Br)cc43)oc-2c1O	x	x	14µM*	x	20%[10.4 µM]	7%	10µM*	8.9µM*	10µM*
CC(=O)c1ccc(NS(=O)(=O)c2ccc3[nH]c4c(c3c2)CCCCCC4)cc1	52%	-28%	x	-16%	x	x	x	x	x
CC(=O)c1ccccc1-c1ccc2c(c1)CC(CNC(=O)c1ccnc(Cl)c1)O2 (configuration not stated)	u	-15%	x	u	x	x	x	x	x
CC(CCC(C)[n+]1cccc(Br)c1)[n+]1cccc(Br)c1 (configuration not stated)	x	i	x	3%	x	x	x	x	x
CCCC(=O)Nc1nnc(-c2ccco2)s1	29%	x	-7%	-4%	x	x	x	x	x
COC(=O)c1ccc(NC(=O)c2cccc(N3C(=O)C4C5C=CC(C6CC56)C4C3=O)c2)cc1 (configuration not stated)	u	-16%	x	-15%	x	x	x	x	x
O=C1NC(=O)C(c2ccccc2[N+](=O)[O-])=C1Nc1ccc(O)c(Cl)c1	0%	-8%[60.7 µM]	25µM*!	-14%	-16%	-4%	u	u	-19%
CCc1nnc(N/N=C/c2cc(C)c(C)cc2C)n1N	4%	10µM*	13µM*	13µM*	17%	-4%	-24%	-8%	-5%
CCCCN(C)S(=O)(=O)c1ccc(C(=O)Nc2nnc(C3=COCCO3)o2)cc1	-21%	-20%	18µM*	-5%	u	14%	5%	1%	3%
Cc1cccc2[nH]c3c(N4CCN(C(=O)c5ccco5)CC4)ncnc3c12	u	x	-6%	x	x	x	x	x	x
O=c1c2cn[nH]c2[nH]c(=S)n1-c1ccccc1F	4%	-7%	7.1µM*	-3%	2%[38.3 µM]	-2%	-3%	-6%	-1%
COc1cc(C(=O)NC(=S)Nc2ccc(Cl)cn2)cc(OC)c1OC	-11%	i[7.34 µM]	10µM*	0%[7.34 µM]	7%[38.3 µM]	2%	2%	-2%	-3%

Compound activity (PubChem)
